Source: PubChem BioAssay
“And” between values parts separate entries of the source, which are not always exact repeats. Equal values may be shown once. For some of these results: Potency and affinity values are given separately. The source made the active and inactive calls. Unless noted, no stated cut-off is given here; in the data, active means parasite load remaining mostly below about 12% (no sharp cut-off); inactive means mostly above about 10%.

What was measured:
[1] = polyglutamine-triggered caspase-3 activation inhibitors, cell-based (AID 1583); details: polyglutamine-induced caspase-3 activation, cell assay; stronger effect = higher value;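 tested at 10 µM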
[2] = suppressors of polyQ aggregation in yeast, 75Q-TubU reporter (AID 1593); details: Yeast 75Q polyglutamine aggregation reporter
[3] = rescue of polyQ-huntingtin neuronal dysfunction in worms, whole organism, C. elegans mechanosensory neurons, N-terminal huntingtin (AID 1599); details: touch response, stronger effect = higher value
[4] = inhibitors of mitochondrial cytochrome c release, biochemical, purified mitochondria (AID 1603); details: stronger effect = lower value;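 further: mouse liver mitochondria challenged with calcium chloride; signal normalized to the plate average as 100%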
[5] = inhibitors of polyQ protein aggregation (AID 1604); details: polyglutamine-induced protein aggregation inhibition assay; stronger effect = higher value; tested at 2.5 µM
[6] = enhancers of glutamate uptake in motor neurons, MN-1 cell line (AID 1612); details: MN-1 motor neuron cells, stronger effect = higher value;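 further: tested at 1 µM final; 0% = mean of DMSO vehicle wells on each plate; positive means more glutamate uptake than control and negative means less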
[7] = reducers of polyQ inclusions in PC12 cells, cell-based, NGF-treated PC12, GFPQ80 (AID 1614); details: PC12 NGF-treated GFP-polyQ80 inclusion reduction;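 further: lower means fewer inclusions and 0 means no inclusions at all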
[8] = suppressors of polyglutamine aggregation in yeast, 75Q-TubH (AID 1616); details: S. cerevisiae 75Q-TubH polyglutamine aggregation suppression; stronger effect = higher value
[9] = liver-stage malaria parasite growth inhibition, primary screen, cell-based, HepG2, luciferase luminescence, HepG2 viability (AID 624349);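 further: 100% = mean of DMSO negative control wells on the same plate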; details: P. berghei liver stage in HepG2, luciferase luminescence, concentration not given here; parasite load remaining: stronger effect = lower value; viability: measured here: HepG2 viability without parasites
[10] = differential killing of epithelial or mesenchymal cells, primary screen, imaging, PC-3E GFP, TEM4-18 mCherry, co-culture (AID 1345086;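 active means compounds killing one labelled cell type while sparing the other, by normalised counts and ratio limits, not self-fluorescent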;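 on all read-outs here: cells exposed to compound for 72 h before imaging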;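 on red/green cell ratio (normalised): normalised mesenchymal count divided by normalised epithelial count so high means epithelial killing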); details: imaging cell counts, at 1 µM; for red/green cell ratio (normalised): actives lie on both sides, counts scaled to control wells, 1 = unselective
[11] = sensitizers of A549 cells to miR-34 induction, primary screen, imaging, A549 dox-inducible miR-34, nuclei and caspase counts (AID 1347080;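 active means compounds whose cell count with miR-34 switched on is under 0.7 times the count with it off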); details: A549 miR-34 inducible, Hoechst nuclei count, 48 h
[12] = measured here: epithelial PC-3E GFP cell survival
[13] = measured here: mesenchymal TEM4-18 mCherry cell survival
[14] = stronger effect = lower value, cell number ratio, induced over uninduced
[15] = measured here: relative caspase fold change +Dox/-Dox
[16] = measured here: total cells with miR-34 induction, stronger effect = lower value
[17] = measured here: total cells without miR-34 induction

Row | Structure (SMILES) | inhibition [1] [%] | score [2] | rescue above control [3] | cytochrome c release ratio [4] | inhibition of aggregation [5] [%] | glutamate uptake change [6] [%] | inclusion score [7] | aggregation suppression score [8] | parasite load remaining [9] | viability [9] | red/green cell ratio (normalised) [10] | normalised cell number [10, 12] | normalised cell number [10, 13] | fold change [11, 14] | fold change [11, 15] | cell count [11, 16] | cell count [11, 17]
1 | CO[C@H]1C[C@H](O[C@H]2[C@H](C)[C@@H](OC3O[C@H](C)C[C@H](N(C)C)[C@H]3O)[C@@H](C)C[C@]3(CO3)C(=O)[C@H](C)[C@@H](O)[C@@H](C)[C@@H](C)OC(=O)[C@@H]2C)O[C@@H](C)[C@@H]1O (some centres not stated) | 27 | 1.24 | 28.2 | 0.97 | 7.94 | 5.06 | 2 | 1.24 | 283% (inactive) and 48.5% (inactive) | 76% and 96.5% | 1.12 (inactive) | 0.84 | 0.94 | 0.824 (inactive) | 2.52 | 10700 | 13000
2 | CC(=O)OCC(=O)[C@@]12OC3(CCCC3)O[C@@H]1CC1C3CCC4=CC(=O)C=C[C@]4(C)[C@@]3(F)[C@@H](O)C[C@@]12C (some centres not stated) | 11.1 | 0.65 | -4.49 | 0.91 | 31.4 | 27.2 | 2 | 0.855 | 189% (inactive) and 59% (inactive) | 84% and 96.4% | 1.04 (inactive) | 1.4 | 1.46 | 0.917 (inactive) | 2.86 | 7510 | 8190
3 | CO[C@@]1(NC(=O)CSCC#N)C(=O)N2C(C(=O)O)=C(CSc3nnnn3C)CSC21 (some centres not stated) | 20.8 | 1.29 | -0.81 | 0.56 | 33.3 | -5.52 | 2 | 1.5 | 99.4% (inactive) and 54.5% (inactive) | 73% and 111% | 0.89 (inactive) | 1.07 | 0.95 | 0.923 (inactive) | 3.61 | 12200 | 13200
4 | CCC(=O)OCC(=O)C1(OC(=O)CC)C(C)CC2C3CCC4=CC(=O)C=CC4(C)C3(Cl)C(O)CC21C (configuration not stated) | -26 | 0.15 | -4.19 | 1.11 | 41.7 | 23.7 | 2 | 1.25 | 142% (inactive) and 79.4% (inactive) | 78.6% and 97.5% | 1.47 (inactive) | 0.88 | 1.29 | 0.749 (inactive) | 1.52 | 6530 | 8720
5 | NC[C@@H]1O[C@H](O[C@@H]2[C@@H](CO)OC(O[C@@H]3[C@@H](O)[C@H](N)C[C@H](N)[C@H]3OC3O[C@H](CN)[C@@H](O)[C@H](O)[C@H]3N)[C@@H]2O)[C@H](N)[C@@H](O)[C@@H]1O (some centres not stated) | -14.5 | 0.97 | 4.93 | 0.82 | 43.7 | -6.09 | 2 | 1.49 | 59.3% (inactive) | 91.2% | 0.97 (inactive) | 1.02 | 0.98 | 0.934 (inactive) | 0.542 | 12000 | 12900
6 | C[C@]12CCC3c4ccc(O)cc4CCC3C1CC[C@@H]2O (some centres not stated) | 29.2 | 0.39 | 6.83 | 1.24 | 47.9 | 35.2 | 2 | 0.216 | 84% (inactive) and 56.6% (inactive) | 74.3% and 92.5% | 1.16 (inactive) | 1.32 | 1.53 | 0.991 (inactive) | 1.49 | 11000 | 11100
7 | CC(COc1ccccc1)NC(C)[C@H](O)c1ccc(O)cc1 (some centres not stated) | -10.5 | 1.07 | -0.43 | 0.93 | 67.5 | 5.98 | 2 | 0.981 | 58.3% (inactive) | 72.5% and 101% | 1.11 (inactive) | 1.16 | 1.29 | 0.796 (inactive) | 1.19 | 10800 | 13600
8 | C[C@H]1CC2C([C@@H](O)C[C@@]3(C)C2CC[C@]3(O)C(=O)CO)[C@@]2(C)C=CC(=O)C=C12 (some centres not stated) | 13.3 | 1.06 | -2 | 0.64 | 83.1 | 14.1 | 2 | 1.35 | 110% (inactive) and 67.7% (inactive) | 78.4% and 89.4% | 1.21 (inactive) | 1.36 | 1.64 | 0.922 (inactive) | 1.43 | 7440 | 8070
9 | C#C[C@]1(O)CCC2C3CCC4=CC(=O)CC[C@@H]4C3CC[C@@]21C (some centres not stated) | -3.25 | 0.94 | 10.4 | 1.47 | 89.7 | -5.05 | 2 | 0.524 | 118% (inactive) and 51.8% (inactive) | 71.2% and 90% | 0.86 (inactive) | 1.29 | 1.11 | 0.914 (inactive) | 1.55 | 10400 | 11300
10 | CNC[C@@H](O)c1ccc(O)c(O)c1 | 15.5 | 1.46 | -0.75 | 0.7 | 86.2 | -6.16 | 1 | 1.31 | 51.9% (inactive) and 119% (inactive) | 72.9% and 92% | 1.49 (inactive) | 1.01 | 1.5 | 0.901 (inactive) | 3.62 | 11500 | 12800
11 | CC(C)[N+]1(C)C2CC[C@@H]1CC(OC(=O)C(CO)c1ccccc1)C2 (some centres not stated) | 3.73 | 1.48 | -2.72 | 0.9 | 73 | -1.05 | 2 | 0.901 | 88% (inactive) and 61.6% (inactive) | 79% and 98.1% | 0.61 (inactive) | 1.35 | 0.82 | 0.876 (inactive) | 1.18 | 10700 | 12200
